Hits are enriched below; roughly 8% of the tested compounds scored in any of these assays.
SW480 rereplic – DNA re-replication induction in SW480 cells; SW480 DNA re-replication, Hoechst DNA content imaging, 48 h; Potency, µM (titrated, usually from 46.1 µM), actives largely listed as activators; 340,000 tested, 1.8% active; AID 624297; note: nearly all actives have a fitted effect of over 55% in size
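Cells (250 per well) received 23 nL compound or DMSO by pin tool and were kept 48 hr at 37 C, 5% CO2. Nuclei were then stained with Hoechst for 40 min and scanned for DNA content.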
KB-3-1 cytotox – kills parental KB-3-1 adenocarcinoma cells; KB-3-1 viability, CellTiter-Glo ATP luminescence, 72 h; Potency, µM (titrated, usually from 46.1 µM), usual class: cytotoxic; 400,000 tested, 1.4% active; AID 1347075; note: nearly all actives have a fitted effect of over 60% in size
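Parental KB-3-1 viability, qHTS format: 72 h compound exposure, 37 °C; CellTiter-Glo; media-only wells and DMSO plates as controls; concentration-effect fits on corrected data.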
HT1080-NT tox – kills 2HG-producing HT-1080-NT fibrosarcoma cells | HT-1080-NT fibrosarcoma viability, CellTiter-Glo ATP luminescence, 48 h | 360,000 tested, 1.6% active | AID 686970 | Potency, µM (highest dose often 46.1 µM), actives largely listed as cytotoxic;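 note: NT is the 2HG producing partner of a matched IDH1 knockdown line; nearly all actives have a fitted effect of over 55% in size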
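Read-out is CellTiter-Glo luminescence after 10 minutes at room temperature, following 48 hours' compound treatment of HT-1080-NT cells (750 cells/well, RPMI, 5% FBS, 37 degrees C).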
KB-V1 cytotox – kills drug-selected multidrug resistant KB-V1 cells. AID 1347076. Potency, µM (titrated, usually from 46.1 µM), usual class: cytotoxic. KB-V1 MDR cells viability, CellTiter-Glo, 72 h. 400,000 tested, 3.4% active; note: nearly all actives have a fitted effect of over 60% in size
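KB-V1 MDR subline cells in DMEM (phenol-red free, 10% FBS) exposed to compounds in qHTS concentration series for 72 h at 37 degrees C. Viability read by CellTiter-Glo luminescence; concentration-effect curves fitted after normalization and correction.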
HT1080 IDH1KD tx – toxicity to HT-1080 IDH1 knockdown cells (counter line) | 360,000 tested, 2% active | Potency, µM (series often up to 46.1 µM), most hits filed as cytotoxic | AID 686971 | HT-1080 IDH1 knockdown viability, ATP luminescence, 48 h
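HT-1080-IDH1KD cells (IDH1 knocked down), 750/well in RPMI with 5% FBS, treated with compound 48 h at 37 degrees C. Viability by CellTiter-Glo luminescence, normalised to DMSO and no-cell wells; concentration-response curves classed.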
MCF10A rerep – induces DNA re-replication in MCF 10a normal breast cells. 350,000 tested, 2.9% active. Potency, µM (top dose mostly 46.1 µM), usual class: activators. AID 624296. MCF 10A DNA re-replication, Hoechst nuclear intensity, 48 h; note: nearly all actives have a fitted effect of over 50% in size
Each line names hits and unclear results; the compound was inactive in the other large screens. Calls come from the whole dose curve; as a rule, active = well fitted curve in the direction sought with a large enough effect; inconclusive = small, poorly fitted or top-dose-only effect, or another doubt; inactive = no such curve, though single readings can be large; an effect the other way counts as inactive or inconclusive.

CC1CCc2nc3ccccc3c(C(=O)OCC(=O)NC3CCS(=O)(=O)C3)c2C1 (stereo not given)	HT1080 IDH1KD tx inconclusive
C=C(C)CCC(C)N1CCC(n2nccc2NC(=O)CCCc2ccccc2)CC1 (stereo not given)	none
CCc1cccc(NC(=O)Cn2c(=O)n(CC3CCC(C(=O)NC)CC3)c(=O)c3sccc32)c1 (stereo not given)	none (no result: SW480 rereplic, HT1080-NT tox, HT1080 IDH1KD tx, MCF10A rerep)
Brc1ccc[n+](CCc2ccccc2)c1	none (no result: SW480 rereplic, HT1080-NT tox, HT1080 IDH1KD tx, MCF10A rerep)
O=C(NC1CCCCCCC1)c1ccccc1O	none
Cc1nc2ccccc2c(=O)n1/N=C/c1ccc2ccccc2c1O	SW480 rereplic 16µM, KB-3-1 cytotox inconclusive, HT1080-NT tox inconclusive, HT1080 IDH1KD tx inconclusive
CCOC(=O)c1ccc(Nc2cc(C)nc(-c3ccccc3)n2)cc1	SW480 rereplic inconclusive, HT1080-NT tox 16µM, KB-V1 cytotox inconclusive, HT1080 IDH1KD tx 18µM, MCF10A rerep inconclusive
COc1ccc(-c2ccoc2)cc1[C@H]1[C@H]2C=CC[C@@H](C)[C@@H]2C(=O)N1Cc1ccccc1	KB-3-1 cytotox inconclusive, HT1080-NT tox inconclusive, HT1080 IDH1KD tx inconclusive, MCF10A rerep 18.4µM
CCCCNC(=O)COC(=O)c1ccc(NC(C)=O)cc1	none
CCS(=O)(=O)NCC(c1ccco1)N1CCN(c2ccccc2)CC1 (stereo not given)	KB-V1 cytotox 23µM
N#Cc1cc2cc(Cl)ccc2[nH]c1=O	KB-3-1 cytotox 4.6µM (no result: SW480 rereplic, MCF10A rerep)
CCC1=Nc2cc(C(=O)NCc3ccco3)ccc2Sc2ccccc21	SW480 rereplic 8.2µM, KB-3-1 cytotox 2.59µM, HT1080-NT tox 2.59µM, KB-V1 cytotox inconclusive, HT1080 IDH1KD tx 5.8µM, MCF10A rerep 4.11µM
COc1ccc(-c2c3c(=O)n(C)c(=O)n(C)c3cn2-c2cccc(N)c2)cc1	none (no result: SW480 rereplic, HT1080-NT tox, HT1080 IDH1KD tx, MCF10A rerep)
COCCCNC(=O)c1sc2nc3n(c(=O)c2c1C)CCC3	none (no result: SW480 rereplic, HT1080-NT tox, HT1080 IDH1KD tx, MCF10A rerep)
Cc1cc(C(=O)Nc2c(C)nn(Cc3ccc(Cl)cc3)c2C)no1	none
O=C(NCc1ccc2c(c1)OCO2)C1CCCN(S(=O)(=O)c2cccc3nonc23)C1 (stereo not given)	none
NS(=O)(=O)c1ccc(NC(=O)Nc2ccc(C(F)(F)F)cc2)cc1	HT1080-NT tox inconclusive, HT1080 IDH1KD tx 20.6µM, MCF10A rerep inconclusive
O=c1[nH]/c(=C/c2ccc3c(c2)OCO3)c(=O)[nH]/c1=C/c1ccc2c(c1)OCO2	none (no result: SW480 rereplic, HT1080-NT tox, HT1080 IDH1KD tx, MCF10A rerep)
O=C(NC1CCCCC1)c1cc([N+](=O)[O-])ccc1N1CCCCC1	KB-V1 cytotox 9.2µM
COc1ccc(/C=c2\s/c(=C/C(=O)c3ccc(C)cc3)[nH]c2=O)c(OC)c1	SW480 rereplic inconclusive, MCF10A rerep 4.11µM
CN1CCN(CCCCC(=O)c2ccccc2)CC1	MCF10A rerep inconclusive
CC(c1cccs1)N(Cc1ccco1)C(=O)Nc1ccc(Cl)c(Cl)c1 (stereo not given)	SW480 rereplic inconclusive, KB-V1 cytotox 16.4µM, MCF10A rerep inconclusive
O=C(O)c1cc(-c2ccc(C(F)(F)F)cc2)nc2n[nH]c(-c3ccccc3)c12	none (no result: SW480 rereplic, HT1080-NT tox, HT1080 IDH1KD tx, MCF10A rerep)
COC(=O)c1sc2ccccc2c1NC(=O)c1ccc(S(=O)(=O)N2CC(C)CC(C)C2)cc1 (stereo not given)	none
NC(=O)NOCc1cccc(Cl)c1	none
CCOC(=O)CN1C(=O)N(CC(=O)OCC)C(c2ccccc2)(c2ccccc2)C1=O	none
COC(=O)CNc1c(-c2ccccn2)nc2ccc(Br)cn12	KB-V1 cytotox 5.2µM
COc1ccc(NC(=O)CCN2C(=O)C3C4CCC(C4)C3C2=O)cc1 (stereo not given)	HT1080 IDH1KD tx inconclusive
Cc1nnc(-c2ccccc2)c(=O)n1/N=C/c1c(O)ccc2ccccc12	SW480 rereplic 6.5µM, KB-3-1 cytotox inconclusive, HT1080-NT tox inconclusive, KB-V1 cytotox 2.9µM, HT1080 IDH1KD tx inconclusive
COC(=O)c1c(-c2cccc3ccccc23)csc1NC(=O)Cc1ccc(OC)c(OC)c1	SW480 rereplic inconclusive, KB-3-1 cytotox inconclusive, HT1080 IDH1KD tx inconclusive, MCF10A rerep inconclusive
N=C1C(=O)OCC1c1ccccc1NC(=O)Nc1ccccc1 (stereo not given)	KB-V1 cytotox inconclusive
Cc1cccc(NC(=O)c2cc([N+](=O)[O-])ccc2N2CCOCC2)c1C	none (no result: SW480 rereplic, MCF10A rerep)
Cc1ccc(-n2[nH]c(C)c(C=Nc3ccc(C)cn3)c2=O)cc1	KB-3-1 cytotox inconclusive, HT1080-NT tox 7.9µM, KB-V1 cytotox inconclusive
CCC(C(=O)Nc1cc(Cl)c(OC)cc1OC)c1ccccc1 (stereo not given)	none
O=C(NCc1ccccc1)C1CCCN(S(=O)(=O)c2cccc3nonc23)C1 (stereo not given)	KB-V1 cytotox 18.4µM
CC(/C=C/c1ccccc1)=N\NC(=O)c1ccc2c(c1)OCCO2	SW480 rereplic 18µM, KB-3-1 cytotox inconclusive
Cc1noc(C)c1S(=O)(=O)N(CC(=O)N1CCc2ccccc21)c1ccc(C(C)C)cc1	none
CCOc1ccc(NC(=O)CSc2nc(-c3cccs3)cc(C(F)(F)F)n2)c([N+](=O)[O-])c1	MCF10A rerep 11.6µM
CC(=O)OCCSc1c(-c2ccccc2)c2cc(Cl)ccc2[nH]c1=O	KB-V1 cytotox 23µM
CN(C)c1ccc(NC(=O)c2cn(-c3ccccc3)nc2-c2cccs2)cc1	KB-V1 cytotox inconclusive
CCN(CC)S(=O)(=O)c1ccc(C(=O)OC2CCCCC2CN(C)C)cc1 (stereo not given)	SW480 rereplic inconclusive, MCF10A rerep 0.103µM
CCN1CCCC1CN(Cc1cc2ccc(C)cc2[nH]c1=O)C(=S)Nc1ccc(F)cc1 (stereo not given)	MCF10A rerep 6.5µM
O=C(Nc1ccncc1)c1ccc(-c2ccccc2)cc1	SW480 rereplic inconclusive, KB-3-1 cytotox 23.1µM, MCF10A rerep inconclusive

From PubChem
